Source: PubChem
Rows were chosen to be rich in hits. Some 2.1% of all compounds tested hit in one or more screens of this group.
Abeta yeast res: A-beta toxicity reversal in yeast. yeast expressing A-beta42, growth rescue, OD600, 48 h; response scale: 0% DMSO, 100% iron-clioquinol control. AID 1347071. Potency, µM (series often up to 46.1 µM), hits mostly activators. 0.063% of 410,000 active; also: nearly all actives have a fitted effect of over 55% in size
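Growth rescue measured by 600 nm absorbance after 48 h yeast culture at 30 C with compound. Values normalized between DMSO and an equimolar ferric chloride plus clioquinol control.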
aSyn yeast inh: inhibitors of alpha-synuclein toxicity in yeast. Yeast expressing alpha-synuclein, growth rescue, BacTiter-Glo, 24 h. Potency, µM (doses to about 46.1 µM), without a hit: at the highest dose growth rescue (activation), hits mostly activators. 0.14% of 370,000 active. AID 652106; also: % of control where 0% means no effect; nearly all actives have a fitted effect of over 65% in size
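Screening used galactose-induced yeast with toxic alpha-synuclein levels, exposed to compound for 24 hr at 30 deg C. Cell growth, read with BacTiter-Glo luminescence, gave the measured signal.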
TDP-43 yeast inh: rescues yeast growth from TDP-43 toxicity. AID 652104. TDP-43 expressing yeast growth rescue, BacTiter-Glo, 24 h. Potency, µM (series often up to 46.1 µM), for the others: at the top dose growth rescue (activation), usual class: activators. 1.8% of 410,000 active; also: % of control where 0% means no effect; nearly all actives have a fitted effect of over 50% in size
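Yeast expressing TDP-43 (pregrown in raffinose, seeded at OD600=0.02 in galactose medium) exposed to compounds 24 hr at 30 deg C. Growth read by BacTiter-Glo luminescence; rescue of toxicity appears as increased signal.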
FUS suppressor: rescues growth of FUS-expressing yeast | S. cerevisiae FUS-expressing, growth rescue, OD600, 24 h | Potency, µM (doses to about 76.6 µM), hits mostly activators | 0.24% of 390,000 active | AID 1347120;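 also: plate controls were DMSO vehicle for no effect and reference control for full effect; nearly all actives have a fitted effect of over 55% in size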
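Compound concentration series was pinned onto galactose-induced FUS-expressing yeast seeded at OD 0.005. Plates sat 24hr at 30C; absorbance at 600 nm gave growth. DMSO served as background control.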
Starred values were filed as active, the others as inactive; ! = not confirmed by another sample; [ ] = dose if it differs, or a comment. Calls follow the shape of the dose curve; as a rule, active = well fitted curve in the direction sought with a large enough effect; inconclusive = small, poorly fitted or top-dose-only effect, or another doubt; inactive = no such curve, though single readings can be large; an effect the other way counts as inactive or inconclusive. Potency is read from the fitted curve at half-maximal effect.

Screening COc1cccc(N2CCN(CC(=O)N(C)Cc3ccccc3Cl)CC2)c1 returned FUS suppressor inactive.
For CCCNC(=O)c1ccc(COc2cccc3ccccc23)o1 the results were Abeta yeast res inactive, aSyn yeast inh -8%, TDP-43 yeast inh 18µM* and FUS suppressor inactive.
For COc1ccc(NC(=O)CSc2nc3c(oc4ccccc43)c(=O)n2-c2ccccc2)cc1OC the results were Abeta yeast res inactive, TDP-43 yeast inh inconclusive and FUS suppressor inactive.
For O=C(CSc1nnc(COc2ccccc2Cl)o1)NC(=O)NC1CCCC1 the results were Abeta yeast res inactive, aSyn yeast inh 18µM*, TDP-43 yeast inh 3% and FUS suppressor inconclusive.
`O=C(NCCc1ccccc1)c1ccc(-c2ccc(F)cc2)o1` gave Abeta yeast res inactive, aSyn yeast inh 0%, TDP-43 yeast inh 20µM* and FUS suppressor inactive.
For OCCN1CCN(c2ncnc3scc(-c4ccc(F)cc4)c23)CC1 the results were Abeta yeast res inactive, aSyn yeast inh -6%, TDP-43 yeast inh 12% and FUS suppressor inactive.
`Cc1ccccc1N/N=C1\CCCNC1=O` gave Abeta yeast res inactive, aSyn yeast inh -8%, TDP-43 yeast inh 16% and FUS suppressor inactive.
`COc1ccccc1N1CCN(C(=O)c2cc(-c3ccc(F)cc3)on2)CC1` gave Abeta yeast res inactive, aSyn yeast inh -1%, TDP-43 yeast inh 13µM*! and FUS suppressor inactive.
`Cc1cc(C)cc(C(=O)O/N=C(\N)c2ccc(Br)cc2)c1` gave Abeta yeast res inactive, aSyn yeast inh 1%, TDP-43 yeast inh 35µM* and FUS suppressor inactive.
Screening COC(=O)[C@]12C[C@H](CC(=O)NCC3CCCCC3)C(=O)N(Cc3cccc4ccccc34)C1=C[C@H](COCc1ccccc1)O[C@@H]2C returned FUS suppressor inactive.
`O=C(O)c1nc(-c2ccccc2)n(-c2ccc(Cl)cc2)n1` gave Abeta yeast res inactive[9.22 µM], aSyn yeast inh 3%, TDP-43 yeast inh 19% and FUS suppressor inactive.
Cc1cccc(NC(=O)c2ccc(N3CCCCC3)c([N+](=O)[O-])c2)n1 was read as Abeta yeast res inactive, aSyn yeast inh -13% and TDP-43 yeast inh 3.5µM*.
Screening O=C(CS(=O)(=O)c1nc(-c2ccc(Cl)cc2)cn1-c1ccccc1)Nc1ccc(F)cc1F returned Abeta yeast res inactive, TDP-43 yeast inh 14µM* and FUS suppressor inconclusive.
`O=C1C=C(c2cccc(Cl)c2)C[C@@H](c2ccc(Cl)cc2)C1` gave Abeta yeast res inactive, aSyn yeast inh 3%, TDP-43 yeast inh 0% and FUS suppressor inconclusive.
COc1ccc([C@H]2CC(=O)C=C(c3ccc4cc[nH]c4c3)C2)cc1 was read as Abeta yeast res inactive, aSyn yeast inh 0%, TDP-43 yeast inh 25µM* and FUS suppressor inactive.
Screening COc1ccccc1C(=O)NCCSc1c(C)[nH]c2ccccc12 returned Abeta yeast res inconclusive, TDP-43 yeast inh 32µM* and FUS suppressor inactive.
For Cn1cnc([N+](=O)[O-])c1S(=O)(=O)c1ccc(Cl)cc1 the results were Abeta yeast res inactive, aSyn yeast inh 0%, TDP-43 yeast inh 14µM* and FUS suppressor inactive.
Screening C[C@@H]1COc2cc(Br)ccc2S(=O)(=O)N1Cc1cn(CCC2OCCCO2)nn1 returned FUS suppressor inactive.
CN(C(=O)c1ccc(NC(=O)Cc2cccc(NC(=O)C3CCCN(C(=O)C4CCCCC4)C3)c2)cc1)C1CCCC1 (stereo unspecified) was read as Abeta yeast res inactive, aSyn yeast inh -2%, TDP-43 yeast inh 10% and FUS suppressor 28µM*.
`CC(=O)N1CCN(c2nc3c(C)ccc(Cl)c3s2)CC1` gave Abeta yeast res inactive, TDP-43 yeast inh inconclusive and FUS suppressor inactive.
For Clc1nnc(NC2CCCCC2)c(Cl)c1Cl the results were Abeta yeast res inactive, aSyn yeast inh inconclusive, TDP-43 yeast inh 22µM* and FUS suppressor inactive.
For Cc1cc(NC(=O)COC(=O)c2ccc(Cl)cc2)no1 the results were Abeta yeast res inactive, aSyn yeast inh 4%, TDP-43 yeast inh 18% and FUS suppressor inactive.
`Cc1cccc(-c2nnc(NC(=O)c3ccc(Cl)cc3)o2)c1` gave Abeta yeast res inconclusive, aSyn yeast inh 7.1µM*, TDP-43 yeast inh inconclusive and FUS suppressor inactive.
O=C(NCc1ccco1)c1ccc(-c2ccc(F)c(F)c2)c2ccoc12 was read as Abeta yeast res inactive, aSyn yeast inh 1%, TDP-43 yeast inh 20µM* and FUS suppressor inactive.
Screening Clc1ccc(-c2nnc(C3CC3)o2)cc1 returned Abeta yeast res inactive, aSyn yeast inh 8%, TDP-43 yeast inh 7% and FUS suppressor inactive.
Screening O=C(CSC1=NCCS1)Nc1ccc(S(=O)(=O)N2CCCCCC2)cc1 returned Abeta yeast res inactive, aSyn yeast inh 6%, TDP-43 yeast inh 0% and FUS suppressor inactive.
Screening N/C(=N\OC(=O)c1cccs1)c1ccc(Cl)cc1 returned Abeta yeast res inactive, aSyn yeast inh -54%, TDP-43 yeast inh -28% and FUS suppressor inactive.
`O=C(Nc1cccc(-c2csc(Nc3ccc(Cl)cc3)n2)c1)c1cccc(C(F)(F)F)c1` gave Abeta yeast res inactive, aSyn yeast inh -22%, TDP-43 yeast inh 25µM* and FUS suppressor inactive.
For Nc1ccc(/C=C/c2nccc3ccccc23)cc1 the results were aSyn yeast inh -56%.
c1ccc2c(Nc3nc(-c4ccncc4)nc4ccccc34)cccc2c1 was read as Abeta yeast res inactive, aSyn yeast inh 5%, TDP-43 yeast inh 2% and FUS suppressor inactive.
For COc1ccc2nc(N3CCCC3)c(C#N)cc2c1 the results were Abeta yeast res inactive, aSyn yeast inh 5%, TDP-43 yeast inh 21% and FUS suppressor inactive.
For Cn1c(=O)c(=O)n(C)c2cc(S(=O)(=O)N3CCN(Cc4ccc5c(c4)OCO5)CC3)ccc21 the results were FUS suppressor inactive.
Nc1nc2c(s1)CCc1c-2cnn1-c1ccccc1 was read as Abeta yeast res inactive, aSyn yeast inh 11µM*, TDP-43 yeast inh 0% and FUS suppressor inactive.
For Cc1ccc(Nc2ncnc3c2nc2n3CCCC2)c(Br)c1 the results were Abeta yeast res inactive, TDP-43 yeast inh 18µM* and FUS suppressor inactive.
`COc1ccc(NC(=O)Nc2ccc3c(c2)C(=O)N([C@H](C)CO)C[C@H](C)[C@@H](CN(C)Cc2ccc(Cl)c(Cl)c2)OCCCC[C@@H](C)O3)cc1` gave Abeta yeast res inactive, aSyn yeast inh -2%, TDP-43 yeast inh 6% and FUS suppressor inconclusive.
